# Tests used:
# Settings in all cases: concentration: 1 μM, replicates: in singlicate; n = 1
# [1] = system: TYK2(JH2domain-pseudokinase)
# TYRO3 = system: TYRO3
# ULK1 = system: ULK1
# ULK2 = system: ULK2
# ULK3 = system: ULK3
# VEGFR2 = system: T1, VEGFR2
# T1 construct: gene KDR
# VPS34 = system: T2, VPS34
# T2 construct: gene PIK3C3
# VRK2 = system: VRK2
# WEE1 = system: WEE1
# WEE2 = system: WEE2
# WNK1 = system: WNK1
# WNK2 = system: WNK2
# WNK3 = system: WNK3
# WNK4 = system: WNK4
# YANK1 = system: T3, YANK1
# T3 construct: gene STK32A
# YANK2 = system: T4, YANK2
# T4 construct: gene STK32B
# YANK3 = system: T5, YANK3
# T5 construct: gene STK32C
# YES = system: T6, YES
# T6 construct: gene YES1
# YSK1 = system: T7, YSK1
# T7 construct: gene STK25
# YSK4 = system: T8, YSK4
# T8 construct: gene MAP3K19
# 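Note: KINOMEscan kinase panel screen.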
SMILES,%Inh [1] [%],%Inh (TYRO3) [%],%Inh (ULK1) [%],%Inh (ULK2) [%],%Inh (ULK3) [%],%Inh (VEGFR2) [%],%Inh (VPS34) [%],%Inh (VRK2) [%],%Inh (WEE1) [%],%Inh (WEE2) [%],%Inh (WNK1) [%],%Inh (WNK2) [%],%Inh (WNK3) [%],%Inh (WNK4) [%],%Inh (YANK1) [%],%Inh (YANK2) [%],%Inh (YANK3) [%],%Inh (YES) [%],%Inh (YSK1) [%],%Inh (YSK4) [%]
Cn1cc(-c2ccc3c(c2)CCN3C(=O)Cc2cc(F)cc(C(F)(F)F)c2)c2c(N)ncnc21 [GSK2635225],1,0,0,0,0,22,3,0,0,0,8,10,30,13,19,0,0,13,22,88
O=C(Nc1c(F)cccc1F)c1cc(C(=O)c2ccccc2F)c[nH]1 [GSK1326180],0,0,15,0,2,0,5,0,2,6,8,0,0,0,1,0,0,0,10,0
CC(C)(C)c1ccc(C(=O)Nc2cn3cc(-n4ccnc4)ccc3n2)cc1,11,0,0,14,10,0,39,0,0,36,0,3,0,0,0,0,0,0,0,79
Cc1ccc(Nc2ccnc(Nc3ccc(C)c(F)c3)n2)cc1O.Cl [GW582868],74,29,12,0,10,0,0,48,0,17,41,12,31,49,1,0,1,53,0,25
CSc1ccc(NC2=C(c3ccc(Cl)cc3)C(=O)NC2=O)cc1 [SB-317658],0,0,19,0,12,0,22,13,5,0,20,24,4,0,0,2,33,0,0,21
COc1cc(Nc2ccnc3cc(-c4ccncc4)ccc23)cc(OC)c1OC.Cl [GW494610],18,89,100,0,15,0,0,19,0,18,22,4,16,19,2,32,9,76,0,98.5
COc1cc(Nc2nccc(N3CCC(NC(=O)Nc4ccc5c(c4)OCO5)C3)n2)cc(OC)c1OC (centres unmarked) [GSK1379766],52,0,14,14,86,7,0,0,0,0,11,11,46,5,0,0,6,7,0,45
N#Cc1cnc2cc(-c3cnc(CNCCN4CCOCC4)s3)ccc2c1Nc1ccc(Oc2ccccc2)cc1 [GW664114],36,84,10,0,48,12,0,8,7,23,74,95.9,94.2,89,0,0,0,97.1,19,97
CNc1nccc(-c2ccc3c(N)n[nH]c3c2)n1 [GSK2206003],89,0,42,41,9,31,15,18,9,7,1,0,4,2,62,53,20,24,20,76
COc1cc(Nc2nccc(N3CCC(NS(=O)(=O)c4ccc(NC(C)=O)cc4)CC3)n2)cc(OC)c1OC [GSK1379825],84,76,21,11,97.4,0,34,0,75,0,0,16,25,23,2,7,0,39,16,32
Cc1ccccc1CC(=O)N1CCc2cc(-c3cn(C)c4ncnc(N)c34)ccc21 [GSK2603346],40,0,16,0,19,69,2,0,0,17,18,25,50,8,7,0,22,18,54,84
Cl.Cl.NC(CNC(=O)c1cc(Br)c(-c2ccnc3[nH]ccc23)s1)c1ccccc1 (centres unmarked) [GSK1322949],38,0,49,0,8,30,59,67,18,0,1,0,24,20,22,0,0,2,28,94.8
O=C1NC(=O)C(c2ccccc2Cl)=C1Nc1cccc(Cl)c1 [SB-342409],29,0,36,0,24,0,0,12,0,6,14,8,0,1,0,0,100,17,15,40
CCn1c(-c2nonc2N)nc2c(-c3ccccc3)ncc(OCCCN)c21.O=C(O)C(F)(F)F.O=C(O)C(F)(F)F [GSK260205],95.2,0,9,0,4,21,0,28,2,8,22,14,32,15,99.4,87,50,28,23,99.6
Cc1ccc(O)cc1Nc1ccnc2cc(-c3ccc(CN4CCCCC4)o3)ccc12 [GW557777],0,59,0,0,0,93.6,0,0,5,0,0,0,0,0,10,0,0,99.8,0,13
Fc1cc(Cl)ccc1Nc1ccnc2cc(-c3ccc(CN4CCSCC4)o3)ccc12 [GW560106],52,61,0,0,15,65,0,29,0,2,1,0,35,14,7,24,1,79,19,66
COc1ccc(C2=C(Nc3cccc(O)c3)C(=O)NC2=O)cc1 [SB-390766],46,0,26,0,25,0,0,0,90,6,16,99.7,34,87,0,0,17,0,0,44

SMILES,%Inh [1] [%],%Inh (TYRO3) [%],%Inh (ULK1) [%],%Inh (ULK2) [%],%Inh (ULK3) [%],%Inh (VEGFR2) [%],%Inh (VPS34) [%],%Inh (VRK2) [%],%Inh (WEE1) [%],%Inh (WEE2) [%],%Inh (WNK1) [%],%Inh (WNK2) [%],%Inh (WNK3) [%],%Inh (WNK4) [%],%Inh (YANK1) [%],%Inh (YANK2) [%],%Inh (YANK3) [%],%Inh (YES) [%],%Inh (YSK1) [%],%Inh (YSK4) [%]
COc1cccc(NC(=O)NCCNc2ccnc(Nc3ccc(F)cc3)n2)c1 [GSK1379879],48,0,13,0,26,0,0,0,31,6,5,22,22,46,0,0,0,0,0,44
O=C(Nc1n[nH]c2nc(-c3cccc(O)c3)ccc12)C1CC1 [SB-711805],0,0,0,10,7,16,23,0,0,0,28,26,0,63,4,0,0,0,0,90.9
Fc1cc(Cl)ccc1Nc1ccnc2cc(-c3ccc(CN4CCOCC4)o3)ccc12 [GW560109],29,83,15,8,34,82,0,27,0,0,10,4,1,8,8,21,24,84,0,71
CC(C)c1nc(-c2ccc(F)c(NS(=O)(=O)c3c(F)cccc3F)c2)c(-c2ccnc(Nc3ccc(N4CCOCC4)nc3)n2)s1 [GSK1804250],0,86,9,19,50,47,0,11,5,16,7,0,0,31,42,71,15,99.2,32,40
COc1cccc(C2=C(Nc3cccc(O)c3)C(=O)NC2=O)c1 [SB-390771],25,0,17,0,23,3,0,10,20,12,13,25,7,35,0,0,2,15,16,43
Cc1cc(-c2c(-c3ccc(F)cc3)ncn2CCCN2CCOCC2)nc(N)n1 [SB-222517],16,0,20,30,18,5,29,0,47,1,0,0,0,0,0,13,16,0,20,11
Nc1ncnc2scc(-c3ccc(NC(=O)Cc4cc(F)ccc4F)cc3)c12.O=C(O)C(F)(F)F [SB-731254-M],0,0,11,1,34,80,0,0,0,0,0,0,0,25,89,90.1,28,29,0,97.8
Cc1ccc(NC(=O)c2ccc(Cl)c(Cl)c2)cc1-c1ccc(C(=O)Nc2ccncc2)cc1 [GSK1398460],0,10,15,0,6,6,0,0,11,6,0,0,0,17,12,7,22,29,26,83
CN(c1ccc(NC(=O)Nc2cccc(Cl)c2)cc1)c1ccnc(N)n1.Cl [GW830707],0,0,5,17,0,97.4,0,0,4,0,28,12,38,5,0,16,29,0,0,67
Cc1ccc(O)cc1Nc1ccnc2ccc(C(C)(C)C)cc12 [GW856805],38,15,56,30,51,54,51,20,9,18,38,0,21,0,29,4,45,76,1,48
CCn1cnc2c(NCc3ccccc3)ncnc21 [SKF-96418],30,0,0,38,0,0,33,16,0,0,12,0,43,16,0,19,0,0,0,10
Cc1ccc(C)c(NC(=O)Nc2ccc(C)c(-c3ccc(C(=O)Nc4ccncc4)cc3)c2)c1 [GSK1398473],4,20,10,0,15,3,0,0,12,12,17,97.6,11,17,7,0,15,29,0,87
Cl.O=C(Nc1ccc(Oc2ccc3[nH]c(NC(=O)c4ccco4)nc3c2)cc1)Nc1cc(C(F)(F)F)ccc1F [GW683134],24,42,24,0,32,78,0,15,0,0,2,0,14,9,2,0,14,61,0,92.9
Nc1ncc(-c2cn[nH]c2)c2scc(-c3ccc4c(c3)CCN4C(=O)Cc3ccccc3)c12 [GSK2593067],16,6,9,0,9,53,33,0,0,12,4,31,52,23,3,0,30,57,6,81
Cc1ccc(NC(=O)c2cccc(N3CCCCC3)c2)cc1-c1ccc(C(=O)NCC2CC2)cc1 [GSK1917008],0,0,37,13,18,6,0,0,0,18,13,0,2,10,9,11,22,10,12,35
NCCC(NC(=O)c1cc(Br)c(-c2ccnc3[nH]ccc23)s1)c1ccccc1.O=C(O)C(F)(F)F.O=C(O)C(F)(F)F (centres unmarked) [GSK1307810],7,0,30,8,16,55,25,23,4,0,0,0,24,37,10,0,18,14,4,97.3
CN(C)c1ncnc2nc[nH]c12 [SKF-31736],26,0,14,42,21,5,47,38,0,0,15,0,10,13,0,0,0,0,0,10

# Reference: PMC5540273 (PLoS ONE, 2017)
